Assay results from PubChem BioAssay (EPA / NIEHS).
Active and inactive are the calls of the source. Rule for the calls: active = hit-call score of the fitted dose curve at least 0.9, where 1 is the maximum; inactive = score below 0.9.

Test: ATG_NFI_CIS: Attagene CIS-FACTORIAL HepG2 Assay for human Nuclear Factor I (NFI) (AID 2282989)
Settings: HepG2 cis-regulatory reporter, NFI response element transcription; actives raise or lower the signal
Protocol: ATG_CIS is a cell-based, multiplexed-readout assay that uses HepG2, a human liver cell line, with measurements taken at 24 hours after chemical dosing in a 24-well plate.ATG_NFI_CIS is one of 52 assay component(s) measured or calculated from the ATG_CIS assay. It is designed to make measurements of mRNA induction, a form of inducible reporter, as detected with fluorescence intensity signals by Reverse transcription polymerase chain reaction (RT-PCR) and Capillary electrophoresis technology.Data from the assay component ATG_NFI_CIS was analyzed into 1 assay endpoint. This assay endpoint, ATG_NFI_CIS, was analyzed with bidirectional fitting relative to DMSO as the negative control and baseline of activity. Using a type of inducible reporter, measures of mRNA for gain or loss-of-signal activity can be used to understand the reporter gene at the transcription factor-level as they relate to the gene NFIA. Furthermore, this assay endpoint can be referred to as a primary readout, because this assay has produced multiple assay endpoints where this one serves a reporter gene function. To generalize the intended target to other relatable targets, this assay endpoint is annotated to the dna binding intended target family, where the subfamily is nuclear factor I.
Human liver HepG2 cells are transiently transfected with multiple reporter transcription units (MRTUs) in 6-well plates using FuGene 6 reagent (Roche; 3 ml FuGene/1 mg DNA). The MRTU constructs are regulated by a cis-regulating element (promoter). […] A major difference between the CIS and TRANS system is that in CIS activities of endogenous TFs are measured, whereas the TRANS assay evaluates changes in activities of exogenous, chimeric NR-Gal4 proteins. […] At the end of 24 hour incubation, total RNA was isolated using TriZol reagent (Invitrogen). The isolated RNA is then reverse-transcribed using oligo(dT) primer and Mo-MLV reverse transcriptase (Invitrogen) with DNAse I (Ambion) treatment for 30 min. The one-tenth of the produced cDNA was amplified by PCR using Taq DNA polymerase (Invitrogen) and two reporter sequence-specific primers. The PCR products were fluorescently labeled by primer extension with 6-arboxyfluorescein (6-FAM) 5'-labeled reporter sequence-specific primer (2 min at 95 C, 20 s at 68 C and 10 min at 72 C) and these products were digested with 5U of HpaI (New England Biolabs) for 2h at 37 C. The fragments were purified using Qiaquick PCR columns (Qiagen), analyzed on an ABI 3130xL genetic analyzer (Applied Biosystems) with peak positions identified by using a set of X-rhodamine (ROX)-labeled MapMarker1000 molecular weight standards (BioVentures). The raw capillary electrophoresis data was processed using Attagraph software (Attagene).

SMILES	outcome	AC50
NC(N)=Nc1nc(CSCCC(N)=NS(N)(=O)=O)cs1	inactive	
COC(OC)C(C)c1ccccc1 (stereo not given)	inactive	
Nc1ccc(S(=O)(=O)Nc2cnc3ccccc3n2)cc1	inactive	
CCCCn1cc[n+](C)c1	inactive	
CCCC(=O)OC	inactive	
CCOC(=O)CC(=O)OCC	inactive	
O=C(O)c1cc(Cl)cc(Cl)c1O	inactive	
CCCN[C@H]1CCc2nc(N)sc2C1	inactive	
CC(C)CC(=O)CC(C)CC(C)C (stereo not given)	inactive	
C1=CCC=C1	inactive	
CN(C)Cc1cc(C(C)(C)C)c(O)c(C(C)(C)C)c1	inactive	
CC/C=C/CCO	inactive	
Clc1ccccn1	inactive	
COC(=O)c1ccccc1	inactive	
COC(=O)CCSCCC(=O)OC	inactive	
CN(C)c1ccc(C(c2ccccc2)c2ccc(N(C)C)cc2)cc1	inactive	
CC(=O)c1nccs1	inactive	
[O-][n+]1ccc(Cl)cc1	inactive	
C[C@H]1C[C@H]2[C@@H]3CCC4=CC(=O)C=C[C@]4(C)[C@@]3(F)[C@@H](O)C[C@]2(C)[C@@]1(O)C(=O)CO	inactive	
Cc1ccccc1S(N)(=O)=O	inactive	

SMILES	outcome	AC50
CCO[Si](OCC)(OCC)c1ccccc1	inactive	
CC/C=C\CCCCCO	inactive	
O=C1NC(=O)C2CC=CCC12 (stereo not given)	inactive	
COC(=O)[C@]1(C)CCC[C@@]2(C)[C@H]1CC=C1C=C(C(C)C)CC[C@@H]12	inactive	
Cc1cccnc1	inactive	
CN1CCCC1	inactive	
c1cc[c]([Bi]([c]2ccccc2)[c]2ccccc2)cc1	inactive	
CC(C)(C)NC(=O)[C@@H]1CN(Cc2cccnc2)CCN1C[C@@H](O)C[C@@H](Cc1ccccc1)C(=O)N[C@H]1c2ccccc2C[C@H]1O	inactive	
Cc1cc2nc3c(=O)[nH]c(=O)nc-3n(C[C@H](O)[C@H](O)[C@H](O)CO)c2cc1C	inactive	
NC(=O)c1ccc(N)cc1	inactive	
COCCCN	inactive	
CC1=NN(c2cc(Cl)c(S(=O)(=O)O)cc2Cl)C(=O)C1N=Nc1ccc(S(=O)(=O)O)cc1 (stereo not given)	inactive	
CCCCC(CC)COC(=O)CS (stereo not given)	inactive	
CC(=O)Nc1c(I)c(NC(C)=O)c(I)c(C(=O)O)c1I	inactive	
c1ccc2c(c1)Oc1ccccc1S2		140 µM (active)
CC[N+](CC)(CC(=O)Nc1c(C)cccc1C)Cc1ccccc1 (tested in a mixture with another compound)	inactive	
Cc1ccccc1S(=O)(=O)O	inactive	
Brc1ccc(Oc2ccc(Br)cc2)cc1	inactive	
CCCCCCCCCCCCCCCCCC[N+](C)(C)C	inactive	
O=C(C(=O)c1ccccc1)c1ccccc1	inactive	
